Assay in all cases: NCI-60 one-dose screen, 48 h (100 = growth as untreated, 0 = no growth, -100 = all killed)
What all share (settings): 10 µM unless noted

For experiment [1], the system named is HCT-15 colon.
The test system of experiment [2] is HT29 colon.
Experiment [3] concerns SNB-75 CNS.
Experiment [4] concerns SNB-19 CNS.
Experiment [5] has as its system U251 CNS.
The subject of experiment [6] is PC-3 prostate.
Experiment [7] relates to SK-MEL-5 melanoma.
Experiment [8] relates to UACC-62 melanoma.
The subject of experiment [9] is LOX IMVI melanoma.
In experiment [10] the test system is SK-MEL-28 melanoma.

Compounds without any hit were thinned out: in the full panel of roughly 83,000, 20% have a hit.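 Step 1: grow cells in 96-well plates. Step 2: add test compound at a single concentration. Step 3: incubate 48 h. Step 4: record percent growth.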 Unmarked numbers belong to inactive results. Active and inactive are the calls of the source. How the source made its calls: active means growth percent below 10; inactive means the rest.

Regarding `COc1ccccc1NC(=O)N/C(N)=N/c1nc2ccccc2s1`, the growth in [1] is 16.5%; in experiment [2], 8.24% (active); in experiment [3], 22.6%; in experiment [4] it was 37.5%; in [5] it was 18.3%; in experiment [6] it was 25%. Besides, the growth in experiment [7] was 23.7%; in experiment [8], 31.4%; in experiment [9] it was 34.3%; in [10], 53.4%.

Consider `Cn1c(-c2c(N)n(Cc3cccnc3)c3nc(C#N)c(C#N)nc23)nc2ccccc21`, for which the growth in experiment [1] was 94.5%; in [2], 92.1%; in experiment [3], 96.6%; in experiment [4], 103%; in experiment [5] it was 94.3%; in experiment [6] it was 66%. In addition, the growth in experiment [7] was 89.2%; in [8] it was 89.8%; in [9] it was 97.4%; in experiment [10], 113%.

In the case of `C=C1C(=O)O[C@H]2[C@H]1CC/C(CNC(=O)/C=C/c1ccc(Cl)cc1Cl)=C\CC[C@@]1(C)O[C@@H]21`, the growth was -64% (active) in [1]; -58.4% (active) in experiment [2]; 21.3% in experiment [3]; 37.4% in experiment [4]; 8.28% (active) in experiment [5]; -26.4% (active) in [6]. Besides, the growth in experiment [7] was 3.01% (active); in [8] it was -65.2% (active); in experiment [9] it was -97.2% (active); in experiment [10], -68.2% (active).

For the molecule `Cn1cc2c(c1)-c1nc(Nc3ccccc3)ncc1CC2`, the growth in experiment [1] is 45.9%; in experiment [2], 79.9%; in experiment [3], 75.7%; in experiment [4], 69.4%; in experiment [5], 59.7%; in experiment [6] it was 58.5%. For the same molecule, the growth in experiment [7] was 73.2%; in experiment [8] it was 51.1%; in [9], 49.6%; in experiment [10], 99.9%.

As for `CC1(c2ccccc2)NC(=O)N(NC(=O)CSc2nc(-c3cccs3)nc3ccccc23)C1=O` (stereo not given), the growth in [1] is 91.2%; in experiment [2], 108%; in experiment [3], 96.4%; in [4] it was 92.2%; in experiment [5], 94.6%; in [6], 90.8%. In addition, the growth was 85.2% in [7], 69% in experiment [8], 95.9% in experiment [9] and 115% in experiment [10].

`Cc1cc(O)c(C2=NN(c3ccc(S(N)(=O)=O)cc3)C(c3ccccc3Cl)C2)cc1Cl` (stereo not given): the growth in [1] is 34.8%; in experiment [2] it was 0.516% (active); in experiment [3], 41.7%; in experiment [4], 58.1%; in [5], 7.79% (active); in [6], 10.9%. Further, the growth in experiment [7] was 36.5%; in experiment [8], 45.1%; in experiment [9] it was -83.7% (active); in experiment [10], 63.2%.

Turning to `NC(=S)N/N=C/Cc1ccccc1`, the growth was 87.4% in experiment [1]; 94.7% in experiment [2]; 110% in [3]; 104% in experiment [4]; 98.4% in experiment [5]; 91.4% in experiment [6]. The growth is 107% in experiment [7], 108% in experiment [8], 73% in experiment [9] and 109% in experiment [10].

Turning to `O=C1C=C[C@]2(C[C@@H](c3cccc(C(F)(F)F)c3)O[C@@H](c3cccc(C(F)(F)F)c3)O2)O1`, the growth in [1] is -33.8% (active); in experiment [2], -24.2% (active); in experiment [3], 57.9%; in [4], 33.2%; in experiment [5] it was 28.6%; in experiment [6] it was 7.18% (active). For the same molecule, the growth in experiment [7] is -58.2% (active); in experiment [8], -38.6% (active); in experiment [9], -84.6% (active); in [10], 48.6%.

Take `CCN(CC)CCN1C(=O)c2c(c(C)c3c(oc4cc(O)ccc43)c2C)C1=O`: the growth in [1] was -58.9% (active); in experiment [2], -37.2% (active); in [3], 90.3%; in [4], 9.88% (active); in experiment [5], -87.9% (active); in experiment [6], -75.1% (active). In addition, the growth in [7] was 79%; in experiment [8], 86.2%; in experiment [9] it was 94%; in experiment [10], 63.1%.

On to `Cc1ccc2c(c1)Sc1c(ccc3ccccc13)N2`, for which the growth is 32.3% in [1]; 73.3% in experiment [2]; 51.8% in [3]; 94.5% in experiment [4]; 45.3% in experiment [5]; 61% in experiment [6]. For the same molecule, the growth was 46% in [7], 58.9% in experiment [8], 45.6% in experiment [9] and 84.7% in experiment [10].

In the case of `Cc1c(Cl)cc(-n2c(=O)c3ccccc3c3ccccc3c2=O)cc1Cl`, the growth in experiment [1] is 110%; in experiment [2], 103%; in [3] it was 89.9%; in [4] it was 104%; in experiment [5], 102%; in [6], 82%. Also, the growth in experiment [7] is 107%; in [8] it was 92.6%; in experiment [9], 95.2%; in experiment [10], 117%.

Regarding `Nc1n[nH]c2cc(F)c([C@@H]3Nc4c(F)cc5[nH]ncc5c4[C@H]4C5CCC(C5)[C@@H]34)cc12` (stereo not given in full), the growth in experiment [1] is 6.76% (active); in experiment [2], 17%; in [3], -20.9% (active); in [4] it was 53.1%; in [5] it was 33.2%; in experiment [6] it was 22.5%. Moreover, the growth is 8.05% (active) in experiment [7], 35.3% in experiment [8], 20.2% in experiment [9] and 52.8% in [10].

For `CCN1C(=O)N(CC)C2Nn3c(s/c(=C4\C(=O)N(C)c5ccccc54)c3=O)=NC21` (stereo not given), the growth in experiment [1] was 29.7%; in [2], 74.9%; in experiment [3], 9.74% (active); in [4] it was 56.5%; in [5], 39.7%; in experiment [6], 27.8%. Further, the growth in [7] is 36.4%; in experiment [8], 51%; in experiment [9], 55.9%; in [10], 59.3%.
